From publication PMC7862700, “An all-to-all approach to the identification of sequence-specific readers for epigenetic DNA modifications on cytosine”

Key:
Experiment in all cases: DAPPL (digital affinity profiling via proximity ligation, sequencing); 10 mM Tris-HCl pH 7.5, 50 mM NaCl, 1 mM DTT, 4% glycerol, room temperature, 30 min; GST-TFs on glutathione beads, 16-mer random dsDNA library, 0.1% formaldehyde crosslink after washing; high values mean tight binding
[1] = biological target: T1, FLI1 (Homo sapiens, UniProt Q01543 1-452); details: protein: recombinant; tags: N-terminal GST; dsDNA, one strand shown
T1 sequence: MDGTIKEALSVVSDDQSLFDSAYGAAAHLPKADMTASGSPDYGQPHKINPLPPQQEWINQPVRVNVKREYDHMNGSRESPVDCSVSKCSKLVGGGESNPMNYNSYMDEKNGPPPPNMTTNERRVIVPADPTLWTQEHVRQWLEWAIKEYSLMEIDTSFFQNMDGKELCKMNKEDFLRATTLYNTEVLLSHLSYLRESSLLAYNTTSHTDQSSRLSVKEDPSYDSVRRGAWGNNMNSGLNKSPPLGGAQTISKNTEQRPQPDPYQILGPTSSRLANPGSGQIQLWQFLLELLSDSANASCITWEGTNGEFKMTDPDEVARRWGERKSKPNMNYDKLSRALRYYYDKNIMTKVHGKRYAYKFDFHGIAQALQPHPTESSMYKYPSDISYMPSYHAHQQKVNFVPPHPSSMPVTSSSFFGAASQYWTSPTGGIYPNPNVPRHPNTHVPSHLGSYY
How it was run: (§1)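 Sequencing on an Illumina NextSeq500 followed washing, crosslinking with 0.1% formaldehyde, proximity ligation (BsaI/T4 ligase, 1 h, 37 °C) and PCR amplification of pools that had been incubated for 30 min at room temperature with 200 nmole of a random double-stranded 16-mer DNA library in Tris/NaCl/DTT/glycerol buffer. Each pool held DNA-barcoded human transcription factors, expressed in yeast as GST fusions and captured on glutathione beads, plus a tag-only sample. Binding signal is a hexamer's read frequency for a factor divided by its frequency in the tag-only sample.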

[2] = biological target: T2, ELK1 (Homo sapiens, UniProt P19419 1-428); details: protein: recombinant; tags: N-terminal GST; dsDNA, one strand shown
T2 sequence: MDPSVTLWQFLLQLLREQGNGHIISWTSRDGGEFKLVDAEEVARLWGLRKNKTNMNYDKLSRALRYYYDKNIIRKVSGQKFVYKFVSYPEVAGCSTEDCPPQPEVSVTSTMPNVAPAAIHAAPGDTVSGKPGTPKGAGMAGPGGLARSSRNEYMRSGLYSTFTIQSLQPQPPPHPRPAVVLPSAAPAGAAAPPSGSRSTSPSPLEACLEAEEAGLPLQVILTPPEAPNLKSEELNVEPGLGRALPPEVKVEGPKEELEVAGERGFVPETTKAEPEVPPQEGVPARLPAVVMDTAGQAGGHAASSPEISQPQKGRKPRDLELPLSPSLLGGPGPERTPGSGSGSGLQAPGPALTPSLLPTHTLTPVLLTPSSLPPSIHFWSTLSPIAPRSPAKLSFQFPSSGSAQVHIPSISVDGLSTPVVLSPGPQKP
How it was run: as §1

[3] = biological target: T3, GABPA (Homo sapiens, UniProt Q06546 1-454); details: protein: recombinant; tags: N-terminal GST; dsDNA, one strand shown
T3 sequence: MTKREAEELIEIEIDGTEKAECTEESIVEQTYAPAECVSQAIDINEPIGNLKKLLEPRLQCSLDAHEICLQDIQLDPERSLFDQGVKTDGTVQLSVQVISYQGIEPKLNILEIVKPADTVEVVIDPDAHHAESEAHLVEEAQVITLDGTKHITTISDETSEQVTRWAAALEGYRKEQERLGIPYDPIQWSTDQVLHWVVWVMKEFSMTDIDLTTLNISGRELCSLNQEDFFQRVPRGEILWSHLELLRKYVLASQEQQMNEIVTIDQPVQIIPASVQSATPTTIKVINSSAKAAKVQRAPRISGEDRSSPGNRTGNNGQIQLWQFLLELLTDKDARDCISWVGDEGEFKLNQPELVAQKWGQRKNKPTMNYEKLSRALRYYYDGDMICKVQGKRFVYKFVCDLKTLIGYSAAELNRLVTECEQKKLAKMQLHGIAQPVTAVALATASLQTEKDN
How it was run: as §1

[4] = biological target: T4, ERG (Homo sapiens, UniProt P11308 1-479); details: protein: recombinant; tags: N-terminal GST; dsDNA, one strand shown
T4 sequence: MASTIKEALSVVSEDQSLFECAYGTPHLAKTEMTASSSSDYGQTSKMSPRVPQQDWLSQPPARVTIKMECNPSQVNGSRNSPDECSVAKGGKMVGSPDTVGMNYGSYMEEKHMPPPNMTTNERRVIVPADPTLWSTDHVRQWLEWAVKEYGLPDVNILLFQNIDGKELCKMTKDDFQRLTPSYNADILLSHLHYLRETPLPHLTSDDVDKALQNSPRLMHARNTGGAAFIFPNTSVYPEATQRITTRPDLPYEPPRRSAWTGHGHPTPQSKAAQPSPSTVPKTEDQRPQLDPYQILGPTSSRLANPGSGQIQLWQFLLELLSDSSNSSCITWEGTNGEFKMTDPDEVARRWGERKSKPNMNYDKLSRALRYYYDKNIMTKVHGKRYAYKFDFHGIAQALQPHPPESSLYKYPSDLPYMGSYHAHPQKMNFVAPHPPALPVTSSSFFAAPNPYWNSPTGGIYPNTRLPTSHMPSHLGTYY
How it was run: as §1

[5] = biological target: ELF1 (Homo sapiens, UniProt P32519 1-619); details: protein: recombinant; tags: N-terminal GST; dsDNA, one strand shown
ELF1, sequence (P32519 whole entry): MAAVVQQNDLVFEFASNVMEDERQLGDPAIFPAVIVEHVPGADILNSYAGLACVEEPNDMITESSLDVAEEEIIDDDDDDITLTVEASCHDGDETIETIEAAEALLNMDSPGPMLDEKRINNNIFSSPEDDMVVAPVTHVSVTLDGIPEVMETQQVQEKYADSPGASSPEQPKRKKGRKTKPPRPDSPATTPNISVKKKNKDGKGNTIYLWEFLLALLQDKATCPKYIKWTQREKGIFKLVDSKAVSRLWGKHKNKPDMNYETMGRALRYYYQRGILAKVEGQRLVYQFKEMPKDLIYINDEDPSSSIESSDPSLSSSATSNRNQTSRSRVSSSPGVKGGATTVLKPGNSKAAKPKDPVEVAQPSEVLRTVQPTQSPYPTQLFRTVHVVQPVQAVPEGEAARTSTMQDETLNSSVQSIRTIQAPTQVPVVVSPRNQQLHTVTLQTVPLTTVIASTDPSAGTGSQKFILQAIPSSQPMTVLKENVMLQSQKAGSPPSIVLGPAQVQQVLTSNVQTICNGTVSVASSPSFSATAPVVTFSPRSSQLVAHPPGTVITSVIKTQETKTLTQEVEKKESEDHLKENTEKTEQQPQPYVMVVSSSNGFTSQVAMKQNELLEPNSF
How it was run: as §1

[6] = biological target: T5, EHF (Homo sapiens, UniProt Q9NZC4 1-300); details: protein: recombinant; tags: N-terminal GST; dsDNA, one strand shown
T5 sequence: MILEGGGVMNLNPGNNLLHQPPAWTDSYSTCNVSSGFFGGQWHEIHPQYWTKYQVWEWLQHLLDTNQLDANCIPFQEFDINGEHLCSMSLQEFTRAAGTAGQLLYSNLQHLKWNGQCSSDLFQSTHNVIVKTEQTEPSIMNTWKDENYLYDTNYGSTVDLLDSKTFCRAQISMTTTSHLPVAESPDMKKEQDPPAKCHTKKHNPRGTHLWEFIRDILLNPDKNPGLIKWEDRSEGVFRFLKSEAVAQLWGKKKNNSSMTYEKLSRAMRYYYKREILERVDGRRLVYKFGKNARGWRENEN
How it was run: as §1

[7] = biological target: SPI1 (Homo sapiens, UniProt P17947 1-270); details: protein: recombinant; tags: N-terminal GST; dsDNA, one strand shown
How it was run: as §1

[8] = biological target: SPIB (Homo sapiens, UniProt Q01892 1-262); details: protein: recombinant; tags: N-terminal GST; dsDNA, one strand shown
SPIB, sequence (Q01892 whole entry): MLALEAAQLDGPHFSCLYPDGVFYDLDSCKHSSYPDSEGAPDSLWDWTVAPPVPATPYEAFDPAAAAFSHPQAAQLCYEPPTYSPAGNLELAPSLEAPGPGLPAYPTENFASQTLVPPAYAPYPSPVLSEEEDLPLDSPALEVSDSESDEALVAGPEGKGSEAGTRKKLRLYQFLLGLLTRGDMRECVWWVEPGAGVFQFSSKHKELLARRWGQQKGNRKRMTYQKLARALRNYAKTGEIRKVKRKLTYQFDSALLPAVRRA
How it was run: as §1

[9] = biological target: T6, ELK3 (Homo sapiens, UniProt P41970 1-407); details: protein: recombinant; tags: N-terminal GST; dsDNA, one strand shown
T6 sequence: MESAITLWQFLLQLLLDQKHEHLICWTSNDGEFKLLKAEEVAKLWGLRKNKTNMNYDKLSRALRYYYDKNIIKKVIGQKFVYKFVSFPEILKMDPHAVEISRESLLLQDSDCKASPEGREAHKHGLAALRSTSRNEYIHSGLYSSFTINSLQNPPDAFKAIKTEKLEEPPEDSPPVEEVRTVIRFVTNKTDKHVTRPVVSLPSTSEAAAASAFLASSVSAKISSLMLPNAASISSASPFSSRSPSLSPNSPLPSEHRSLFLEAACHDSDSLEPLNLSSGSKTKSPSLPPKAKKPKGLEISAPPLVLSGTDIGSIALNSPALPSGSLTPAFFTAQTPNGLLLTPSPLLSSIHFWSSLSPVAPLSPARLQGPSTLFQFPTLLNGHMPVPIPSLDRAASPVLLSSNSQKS
How it was run: as §1

[10] = biological target: T7, FEV (Homo sapiens, UniProt Q99581 1-238); details: protein: recombinant; tags: N-terminal GST; dsDNA, one strand shown
T7 sequence: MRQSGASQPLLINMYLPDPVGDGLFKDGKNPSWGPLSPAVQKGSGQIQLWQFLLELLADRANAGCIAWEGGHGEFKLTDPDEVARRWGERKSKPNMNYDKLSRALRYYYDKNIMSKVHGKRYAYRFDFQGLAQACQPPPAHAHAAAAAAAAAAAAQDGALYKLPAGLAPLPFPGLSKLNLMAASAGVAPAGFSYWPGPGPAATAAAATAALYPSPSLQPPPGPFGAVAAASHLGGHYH
How it was run: as §1

[11] = biological target: ETV5 (Homo sapiens, UniProt P41161 1-510); details: protein: recombinant; tags: N-terminal GST; dsDNA, one strand shown
ETV5, sequence (P41161 whole entry): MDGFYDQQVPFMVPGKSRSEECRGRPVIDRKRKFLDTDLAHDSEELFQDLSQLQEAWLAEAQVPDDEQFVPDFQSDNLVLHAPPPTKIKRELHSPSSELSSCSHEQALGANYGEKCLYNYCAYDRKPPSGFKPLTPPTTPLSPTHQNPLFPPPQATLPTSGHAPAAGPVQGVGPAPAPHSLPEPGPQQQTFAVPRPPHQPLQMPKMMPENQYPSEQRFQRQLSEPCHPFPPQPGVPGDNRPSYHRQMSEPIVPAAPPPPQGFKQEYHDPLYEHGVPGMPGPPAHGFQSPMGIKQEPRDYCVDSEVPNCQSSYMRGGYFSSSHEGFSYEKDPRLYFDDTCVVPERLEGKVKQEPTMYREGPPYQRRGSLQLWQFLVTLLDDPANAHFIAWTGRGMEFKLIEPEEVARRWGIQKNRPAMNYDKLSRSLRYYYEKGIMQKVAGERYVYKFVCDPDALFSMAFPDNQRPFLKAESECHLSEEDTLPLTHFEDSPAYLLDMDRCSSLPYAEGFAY
How it was run: as §1

[12] = biological target: HSF1 (Homo sapiens, UniProt Q00613 1-529); details: protein: recombinant; tags: N-terminal GST; chain copies: 3; dsDNA, one strand shown
HSF1, sequence (Q00613 whole entry): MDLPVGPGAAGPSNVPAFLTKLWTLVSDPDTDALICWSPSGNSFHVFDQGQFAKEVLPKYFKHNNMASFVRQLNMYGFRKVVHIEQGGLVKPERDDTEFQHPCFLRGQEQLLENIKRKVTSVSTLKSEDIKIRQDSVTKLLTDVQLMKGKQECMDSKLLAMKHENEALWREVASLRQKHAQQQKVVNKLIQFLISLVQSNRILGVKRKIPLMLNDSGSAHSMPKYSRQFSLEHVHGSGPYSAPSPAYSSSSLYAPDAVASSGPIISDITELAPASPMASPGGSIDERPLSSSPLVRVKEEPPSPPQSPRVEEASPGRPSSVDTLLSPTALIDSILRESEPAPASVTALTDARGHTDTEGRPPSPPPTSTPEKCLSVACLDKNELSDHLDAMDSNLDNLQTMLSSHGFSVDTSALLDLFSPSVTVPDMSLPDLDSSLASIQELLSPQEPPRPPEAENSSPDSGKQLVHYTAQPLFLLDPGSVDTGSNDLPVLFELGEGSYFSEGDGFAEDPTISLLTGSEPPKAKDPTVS
How it was run: as §1

[13] = biological target: T8, SPIC (Homo sapiens, UniProt Q8N5J4 1-248); details: protein: recombinant; tags: N-terminal GST; dsDNA, one strand shown
T8 sequence: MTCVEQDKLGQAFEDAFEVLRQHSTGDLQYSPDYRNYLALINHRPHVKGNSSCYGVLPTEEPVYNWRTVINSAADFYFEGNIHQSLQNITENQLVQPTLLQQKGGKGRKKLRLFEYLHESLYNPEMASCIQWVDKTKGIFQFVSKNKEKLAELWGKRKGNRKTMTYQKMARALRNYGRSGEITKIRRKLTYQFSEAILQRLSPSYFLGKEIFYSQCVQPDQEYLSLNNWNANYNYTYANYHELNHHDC
How it was run: as §1

[14] = biological target: ELF4 (Homo sapiens, UniProt Q99607 1-663); details: protein: recombinant; tags: N-terminal GST; dsDNA, one strand shown
ELF4, sequence (Q99607 whole entry): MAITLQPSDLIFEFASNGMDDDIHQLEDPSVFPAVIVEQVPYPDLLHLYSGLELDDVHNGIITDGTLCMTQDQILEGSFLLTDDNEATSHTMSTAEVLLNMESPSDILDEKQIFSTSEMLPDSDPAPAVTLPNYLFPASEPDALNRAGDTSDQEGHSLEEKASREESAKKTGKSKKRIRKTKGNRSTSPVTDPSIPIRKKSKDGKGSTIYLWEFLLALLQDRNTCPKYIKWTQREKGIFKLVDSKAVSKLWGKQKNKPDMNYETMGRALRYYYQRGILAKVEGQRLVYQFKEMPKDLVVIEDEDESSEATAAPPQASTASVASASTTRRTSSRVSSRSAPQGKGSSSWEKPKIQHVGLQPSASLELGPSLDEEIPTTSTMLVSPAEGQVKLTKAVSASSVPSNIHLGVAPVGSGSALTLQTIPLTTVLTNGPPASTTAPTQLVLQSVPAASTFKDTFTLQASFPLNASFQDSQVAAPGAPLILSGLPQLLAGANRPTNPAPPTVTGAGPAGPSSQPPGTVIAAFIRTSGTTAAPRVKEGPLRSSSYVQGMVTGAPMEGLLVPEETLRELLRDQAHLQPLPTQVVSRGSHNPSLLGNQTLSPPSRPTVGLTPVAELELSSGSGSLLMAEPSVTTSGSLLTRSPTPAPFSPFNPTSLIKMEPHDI
How it was run: as §1

[15] = biological target: T9, ELK4 (Homo sapiens, UniProt P28324-2 1-405); details: protein: recombinant; tags: N-terminal GST; dsDNA, one strand shown
T9 sequence: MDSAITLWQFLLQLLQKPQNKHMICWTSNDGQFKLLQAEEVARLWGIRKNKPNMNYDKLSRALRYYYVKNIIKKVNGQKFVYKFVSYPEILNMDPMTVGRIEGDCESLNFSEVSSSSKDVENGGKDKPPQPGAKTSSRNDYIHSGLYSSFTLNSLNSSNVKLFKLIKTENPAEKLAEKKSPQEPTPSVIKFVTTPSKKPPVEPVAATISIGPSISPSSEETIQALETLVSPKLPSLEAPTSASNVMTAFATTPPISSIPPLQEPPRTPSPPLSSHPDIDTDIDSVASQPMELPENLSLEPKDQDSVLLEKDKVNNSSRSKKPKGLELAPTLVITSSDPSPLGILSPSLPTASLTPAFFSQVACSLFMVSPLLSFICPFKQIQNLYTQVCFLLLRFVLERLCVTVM
How it was run: as §1

[16] = biological target: T10, ETV2 (Homo sapiens, UniProt O00321 1-342); details: protein: recombinant; tags: N-terminal GST; dsDNA, one strand shown
T10 sequence: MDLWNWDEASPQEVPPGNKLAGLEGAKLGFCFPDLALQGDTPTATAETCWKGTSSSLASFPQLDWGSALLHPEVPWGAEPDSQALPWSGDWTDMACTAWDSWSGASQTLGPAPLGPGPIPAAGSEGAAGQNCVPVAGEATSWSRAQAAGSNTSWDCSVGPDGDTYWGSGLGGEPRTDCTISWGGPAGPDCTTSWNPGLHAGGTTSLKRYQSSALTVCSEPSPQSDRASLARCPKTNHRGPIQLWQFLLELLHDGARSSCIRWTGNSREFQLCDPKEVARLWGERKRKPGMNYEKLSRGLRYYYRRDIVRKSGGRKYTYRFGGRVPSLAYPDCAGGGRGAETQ
How it was run: as §1

[17] = biological target: T11, ELF3 (Homo sapiens, UniProt P78545 1-371); details: protein: recombinant; tags: N-terminal GST; dsDNA, one strand shown
T11 sequence: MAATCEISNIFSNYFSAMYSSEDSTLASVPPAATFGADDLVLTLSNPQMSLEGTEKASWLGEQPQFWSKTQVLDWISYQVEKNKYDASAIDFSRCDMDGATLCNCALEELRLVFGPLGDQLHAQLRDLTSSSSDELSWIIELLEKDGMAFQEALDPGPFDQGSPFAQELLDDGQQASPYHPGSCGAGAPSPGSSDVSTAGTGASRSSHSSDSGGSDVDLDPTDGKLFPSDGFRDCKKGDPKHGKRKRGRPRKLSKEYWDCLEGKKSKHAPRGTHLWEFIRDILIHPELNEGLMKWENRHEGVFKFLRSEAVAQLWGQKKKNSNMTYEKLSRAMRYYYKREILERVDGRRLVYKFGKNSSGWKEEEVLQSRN
How it was run: as §1

[18] = biological target: CRX (Homo sapiens, UniProt O43186 1-299); details: protein: recombinant; tags: N-terminal GST; dsDNA, one strand shown
CRX, sequence (O43186 whole entry): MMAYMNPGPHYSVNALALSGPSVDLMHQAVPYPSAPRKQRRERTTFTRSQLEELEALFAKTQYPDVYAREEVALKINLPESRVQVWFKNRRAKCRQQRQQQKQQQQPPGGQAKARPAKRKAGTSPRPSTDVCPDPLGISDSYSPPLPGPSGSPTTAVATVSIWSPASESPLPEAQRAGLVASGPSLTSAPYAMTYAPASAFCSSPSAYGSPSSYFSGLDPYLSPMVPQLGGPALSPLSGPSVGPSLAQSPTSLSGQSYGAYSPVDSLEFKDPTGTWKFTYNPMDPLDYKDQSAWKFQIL
How it was run: as §1

[19] = biological target: ETV1 (Homo sapiens, UniProt P50549 1-477); details: protein: recombinant; tags: N-terminal GST; dsDNA, one strand shown
ETV1, sequence (P50549 whole entry): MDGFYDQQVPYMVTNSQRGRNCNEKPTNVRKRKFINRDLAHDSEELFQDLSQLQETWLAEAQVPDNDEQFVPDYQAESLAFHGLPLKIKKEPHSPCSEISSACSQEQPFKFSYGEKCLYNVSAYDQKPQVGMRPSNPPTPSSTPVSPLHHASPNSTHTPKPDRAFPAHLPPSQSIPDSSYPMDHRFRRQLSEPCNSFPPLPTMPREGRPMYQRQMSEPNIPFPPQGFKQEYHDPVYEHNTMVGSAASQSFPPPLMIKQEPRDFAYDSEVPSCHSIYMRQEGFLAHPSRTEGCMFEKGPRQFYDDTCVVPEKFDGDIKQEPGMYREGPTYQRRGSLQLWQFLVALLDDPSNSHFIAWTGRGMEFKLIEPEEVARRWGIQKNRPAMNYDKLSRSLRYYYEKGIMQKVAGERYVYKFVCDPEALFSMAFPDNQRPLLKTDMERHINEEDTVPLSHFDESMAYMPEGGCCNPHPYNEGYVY
How it was run: as §1

AAATTT was tested, and the binding signal [1] was 1.31 fold enrichment (6-mer frequency, TF over GST control), the binding signal [2] was 1.31 fold enrichment (6-mer frequency, TF over GST control) and the binding signal [3] was 1.26 fold enrichment (6-mer frequency, TF over GST control). The binding signal [4] was 1.3 fold enrichment (6-mer frequency, TF over GST control), the binding signal [5] was 1.25 fold enrichment (6-mer frequency, TF over GST control) and the binding signal [6] was 1.33 fold enrichment (6-mer frequency, TF over GST control). For the same sequence, the binding signal [7] was 1.22 fold enrichment (6-mer frequency, TF over GST control), the binding signal [8] was 1.45 fold enrichment (6-mer frequency, TF over GST control) and the binding signal [9] was 1.28 fold enrichment (6-mer frequency, TF over GST control). For the same sequence, the binding signal [10] was 1.34 fold enrichment (6-mer frequency, TF over GST control), the binding signal [11] was 1.36 fold enrichment (6-mer frequency, TF over GST control) and the binding signal [12] was 1.47 fold enrichment (6-mer frequency, TF over GST control). For the same sequence, the binding signal [13] was 1.1 fold enrichment (6-mer frequency, TF over GST control), the binding signal [14] was 1.19 fold enrichment (6-mer frequency, TF over GST control) and the binding signal [15] was 1.22 fold enrichment (6-mer frequency, TF over GST control). The binding signal [16] was 1.29 fold enrichment (6-mer frequency, TF over GST control), the binding signal [17] was 1.43 fold enrichment (6-mer frequency, TF over GST control) and the binding signal [18] was 1.24 fold enrichment (6-mer frequency, TF over GST control). For the same sequence, the binding signal [19] was 1.35 fold enrichment (6-mer frequency, TF over GST control).
